Among the test systems are T-47D breast; BT-549 breast; MDA-MB-435 melanoma; SW-620 colon; MCF7 breast; HCT-116 colon; HCC-2998 colon; KM12 colon; MDA-MB-468 breast.
Holding throughout (experiment): NCI-60 one-dose screen, 48 h (100 = growth as untreated, 0 = no growth, -100 = all killed)
Settings in all cases: 10 µM

The panel holds about 83,000 compounds, 20% with a hit somewhere; the sample as a whole holds those more often.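 How to read the values: 0–100, growth inhibition (40 = 60% inhibited); 0, no net growth; -100 to 0, cell death (-40 = 40% of starting cells died; -100 = all dead).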 A number with no mark means an inactive call. Activity calls are given as the source filed them. How the source made its calls: active means growth percent below 10; inactive means the rest.

`O=C1Nc2cc(Cl)ccc2/C1=C/c1ccc(OCc2ccc(Br)cc2F)cc1`: the growth is -48.4% (active) in the assay with T-47D breast; -18.7% (active) with BT-549 breast; -27.5% (active) with MDA-MB-435 melanoma; -56% (active) with SW-620 colon; 6.09% (active) in the assay with MCF7 breast; -73% (active) in the assay on HCT-116 colon. The growth is 19.5% with HCC-2998 colon, -7.72% (active) in the assay on KM12 colon and -70.1% (active) in the assay on MDA-MB-468 breast.

In the case of `COc1ccc(-c2c(N)c(=O)n(C)c3ccccc23)cc1`, the growth in the assay on T-47D breast was 57.2%; in the assay on BT-549 breast, 43%; in the assay with MDA-MB-435 melanoma it was 59.2%; in the assay with SW-620 colon it was 65.5%; in the assay with MCF7 breast, 24.8%; with HCT-116 colon, 37.5%. The results for the growth in the assay with HCC-2998 colon, in the assay with KM12 colon and in the assay on MDA-MB-468 breast were 81.5%, 64.5% and 50.1%, respectively.

Turning to `O=C(Nc1cc(Cl)cc(Cl)c1)Nc1cc(Cl)cc(Cl)c1`, the growth was -18.9% (active) in the assay on T-47D breast; -41.1% (active) with BT-549 breast; -47% (active) with MDA-MB-435 melanoma; -42.3% (active) with SW-620 colon; -21.2% (active) in the assay with MCF7 breast; -79.3% (active) with HCT-116 colon. Also, the growth is -27.3% (active) in the assay with HCC-2998 colon, -22.9% (active) with KM12 colon and -40.1% (active) in the assay on MDA-MB-468 breast.

For `COc1cccc2nc(Nc3cccc(NC(=O)c4ccc(CN5CCCN(C)CC5)c(C(F)(F)F)c4)c3)ccc12`, the growth is -55.9% (active) in the assay with T-47D breast; -92.5% (active) in the assay with BT-549 breast; -100% (active) with MDA-MB-435 melanoma; -97.5% (active) with SW-620 colon; -90% (active) with MCF7 breast; -64.7% (active) with HCT-116 colon. Also, the growth was -96.6% (active) in the assay on HCC-2998 colon, -63.9% (active) with KM12 colon and -87.9% (active) in the assay with MDA-MB-468 breast.

For the molecule `COc1cnc2c(c1)C(=O)c1c-2n(CCCNCCO)c(=O)c2cc(OC)c(OC)cc12`, the growth is 10.1% with T-47D breast; 40.7% with BT-549 breast; 49.7% in the assay with MDA-MB-435 melanoma; 38.4% with SW-620 colon; 5.82% (active) with MCF7 breast; 1.67% (active) with HCT-116 colon. Also, the growth is 30.3% with HCC-2998 colon, 54.5% with KM12 colon and -48.8% (active) with MDA-MB-468 breast.

Regarding `COc1ccc(C(C)=C(c2ccc(OCCCN(C)C)cc2)c2ccc(OCCCN(C)C)cc2)cc1`, the growth in the assay on T-47D breast was -76.2% (active); with BT-549 breast it was -78.4% (active); with MDA-MB-435 melanoma, -99.9% (active); in the assay on SW-620 colon it was -59.4% (active); in the assay on MCF7 breast, -69.5% (active); in the assay with HCT-116 colon it was -72.1% (active). Besides, the growth with HCC-2998 colon was -91.6% (active); with KM12 colon it was -85.5% (active); in the assay with MDA-MB-468 breast it was -88% (active).

Consider `CCC(C)S(=O)(=O)c1oc(-c2ccc(C)cc2)nc1S(=O)(=O)c1ccccc1` (stereo unspecified), for which the growth with T-47D breast was -73.5% (active); with BT-549 breast, -13.3% (active); in the assay on MDA-MB-435 melanoma it was -98.2% (active); in the assay on SW-620 colon, -38.6% (active); in the assay with MCF7 breast, -56.5% (active); in the assay on HCT-116 colon it was -6.96% (active). In addition, the growth with HCC-2998 colon was -84.6% (active); with KM12 colon, -65% (active); with MDA-MB-468 breast it was -93.4% (active).

Regarding `C/C(=N\NC(N)=S)c1ccc(Nc2nc(SC(C)C)nc(-c3ccccc3)c2C#N)cc1`, the growth with T-47D breast is 57.3%; in the assay on BT-549 breast, 28.5%; in the assay on MDA-MB-435 melanoma, 82.6%; with SW-620 colon, 85.8%; with MCF7 breast, 64.2%; with HCT-116 colon, 57.5%. The growth in the assay on HCC-2998 colon was 59.2%; with KM12 colon, 75.7%; in the assay on MDA-MB-468 breast, 28.2%.

Turning to `CC(=O)NNc1ccc2nnc(-c3ccc(Br)cc3)n2n1`, the growth in the assay with T-47D breast is 84.2%; with BT-549 breast, 90.2%; in the assay on MDA-MB-435 melanoma it was 94.6%; in the assay with SW-620 colon it was 102%; in the assay on MCF7 breast, 87.8%; with HCT-116 colon, 101%. Further, the figures for the growth in the assay with HCC-2998 colon, with KM12 colon and in the assay on MDA-MB-468 breast were 109%, 105% and 97.4%, respectively.

Regarding `Cc1cc(C)nc(NS(=O)(=O)c2ccc(N/C(N)=N/c3nccc(-c4cccs4)n3)cc2)n1`, the growth was 78.8% with T-47D breast; 111% in the assay on BT-549 breast; 106% with MDA-MB-435 melanoma; 102% in the assay on SW-620 colon; 67.6% in the assay with MCF7 breast; 96.4% in the assay on HCT-116 colon. Further, the growth in the assay with HCC-2998 colon was 127%; in the assay on KM12 colon, 96.9%; with MDA-MB-468 breast it was 106%.

As to `Cc1noc2c(Cc3ccc([N+](=O)[O-])cc3)nn(CC(=O)N/N=C/c3ccc(Br)cc3)c(=O)c12`, the growth with T-47D breast was 62%; in the assay on BT-549 breast, 94.3%; in the assay on MDA-MB-435 melanoma, 92.3%; with SW-620 colon it was 97.4%; in the assay with MCF7 breast, 68.4%; in the assay on HCT-116 colon it was 64.4%. Further, the growth with HCC-2998 colon was 91.9%; with KM12 colon it was 84.2%; in the assay with MDA-MB-468 breast, 95.3%.

For the molecule `CN1CCN(c2ccc(Nc3nc(NCCCNC(=O)c4ccc(Cl)cc4)c4sccc4n3)cc2)CC1`, the growth in the assay on T-47D breast is 41.9%; with BT-549 breast it was 80.1%; in the assay with MDA-MB-435 melanoma it was 86.2%; in the assay on SW-620 colon it was 93%; in the assay on MCF7 breast it was 49.1%; in the assay on HCT-116 colon it was 15.1%. The growth was 91.3% in the assay with HCC-2998 colon, 68.7% in the assay on KM12 colon and 68.3% with MDA-MB-468 breast.

Turning to `C#CCNC(=O)CCC(=O)OC[C@]12CC[C@@H](C(=C)C)[C@@H]1C1CC[C@@H]3[C@@]4(C)CCCNC(C)(C)[C@@H]4CC[C@@]3(C)[C@]1(C)CC2` (stereo partly specified), the growth is 10.9% with T-47D breast; 11% in the assay with BT-549 breast; -32.2% (active) in the assay on MDA-MB-435 melanoma; -92.3% (active) with SW-620 colon; -65.7% (active) in the assay with MCF7 breast; -60.3% (active) with HCT-116 colon. In addition, the growth is -99.1% (active) in the assay with HCC-2998 colon, 6.5% (active) in the assay on KM12 colon and -94.9% (active) in the assay with MDA-MB-468 breast.

Regarding `COc1ccccc1[C@H]1C(C(=O)c2ccc(O)cc2)C2(N[C@@H]1c1ccccc1)C(=O)Nc1ccc(Br)cc12` (stereo partly specified), the growth in the assay with T-47D breast was 45.8%; with BT-549 breast, 54%; in the assay with MDA-MB-435 melanoma it was 14.2%; in the assay with SW-620 colon it was 13.6%; in the assay with MCF7 breast, 3.19% (active); with HCT-116 colon it was 39.6%. The values for the growth in the assay on HCC-2998 colon, in the assay on KM12 colon and in the assay on MDA-MB-468 breast were -38.6% (active), 14.3% and -42.9% (active), respectively.

(Values after PubChem BioAssay (NCI).)
